Bioassay records from PubChem BioAssay.
An excerpt weighted towards active compounds, which were near 12% of everything screened.
BAZ2B block: inhibitors of human BAZ2B bromodomain; 360,000 tested, 4.4% active; AID 504333; Q9UIF8; Potency, µM (highest dose often 114 µM), for inactives: top-dose activity change, negative = inhibition, hits mostly inhibitors; AlphaScreen BAZ2B-H3K14Ac peptide displacement; further: on the % scale 0 is the no-effect control and ±100 the full control effect; nearly all actives have a fitted effect of over 60% in size
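BAZ2B 50 nM plus b-H3(5-23)K14Ac 50 nM, PBS pH 7.4/0.01% Tween-20, 30 min RT; compound added (max 110 uM), 30 min RT; streptavidin donor/Ni-chelate acceptor beads 10 ug/mL final, 20 min dark; AlphaScreen read.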
JMJD2A Tudor: inhibitors of human JMJD2A Tudor domain | Potency, µM (top dose mostly 114 µM), without a hit: at the top dose activity change, negative = inhibition, actives largely listed as inhibitors | 390,000 tested, 4.4% active | AID 504339 | AlphaScreen JMJD2A-Tudor / H3K4me3 peptide binding; further: on the % scale 0 is the no-effect control and ±100 the full control effect; nearly all actives have a fitted effect of over 50% in size
HP1b chromo inh: inhibitors of HP1-beta chromodomain binding to methylated histone tails | P83916 | AlphaScreen HP1-beta / biotin-H3K9me3 peptide binding | Potency, µM (highest dose often 114 µM), inactives show at the highest dose activity change, negative = inhibition, hits mostly inhibitors | 390,000 tested, 0.56% active | AID 540317; further: nearly all actives have a fitted effect of over 70% in size
Target sequence (P83916 whole entry, looked up): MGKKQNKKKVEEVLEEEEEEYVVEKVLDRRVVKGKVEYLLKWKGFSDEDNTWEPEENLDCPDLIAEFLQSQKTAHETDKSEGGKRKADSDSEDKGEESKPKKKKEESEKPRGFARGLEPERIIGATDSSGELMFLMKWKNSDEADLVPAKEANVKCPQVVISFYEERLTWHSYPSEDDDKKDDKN
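Compound inhibition of the preformed complex between 50 nM HP1-beta and 50 nM biotinylated H3K9me3 peptide was read by AlphaScreen. Buffer was PBS pH 7.4 with 0.01% Tween-20. Incubations ran 30 min at room temperature, with 10 ug/mL donor/acceptor beads.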
L3MBTL1 block: inhibitors of human L3MBTL1; Potency, µM (titrated, usually from 57.1 µM), for the others: at the top dose activity, negative = inhibition, usual class: inhibitors; Q9Y468; AlphaScreen L3MBTL1–H3K9me1 peptide binding; AID 485360; 230,000 tested, 0.66% active; further: on the % scale 0 is the no-effect control and ±100 the full control effect; nearly all actives have a fitted effect of over 60% in size
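L3MBTL1 (50 nM) pre-complexed 30 min with biotinylated H3(1-15)K9me1 peptide (75 nM), then compounds added for 30 min at room temperature; AlphaScreen streptavidin donor/nickel chelate acceptor beads (10 ug/mL final) read after 30 min dark incubation.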
Sfp PPTase inh: Sfp phosphopantetheinyl transferase inhibition | Potency, µM, for inactives: largest response in the series, negative = inhibition, hits mostly inhibitors | 310,000 tested, 3.5% active | Biochemical Sfp PPTase activity, qHTS | Q9F4F7;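 further: the enzyme is Sfp with the accession as filed and its product quenches rhodamine fluorescence; 0% = enzyme reaction without inhibitor and -100% = no enzyme wells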
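Reaction rates are the 30-min fluorescence difference (ex 525, em 598 nm) in wells containing 15 nM Sfp, 5 uM rhodamine-CoA and 12.5 uM BHQ-2-YbbR at pH 7.6 with 10 mM MgCl2.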
G9a block: inhibitors of human histone lysine methyltransferase G9a | Q96KQ7 | G9a H3K9 monomethylation, AlphaScreen, 2 h | Potency, µM (series often up to 102 µM), for the others: at the highest dose activity, negative = inhibition, actives largely listed as inhibitors | 350,000 tested, 8.8% active; further: on the % scale 0 is the no-effect control and ±100 the full control effect; nearly all actives have a fitted effect of over 75% in size
Target sequence (Q96KQ7 913-1193 limits assumed): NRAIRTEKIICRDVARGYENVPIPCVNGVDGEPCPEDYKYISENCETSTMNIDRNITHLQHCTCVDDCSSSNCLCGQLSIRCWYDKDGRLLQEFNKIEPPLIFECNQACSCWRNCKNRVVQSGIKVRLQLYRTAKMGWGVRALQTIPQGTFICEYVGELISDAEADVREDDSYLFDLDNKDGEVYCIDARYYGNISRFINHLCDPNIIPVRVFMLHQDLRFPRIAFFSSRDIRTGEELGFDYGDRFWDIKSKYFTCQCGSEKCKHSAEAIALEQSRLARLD
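Step 1: enzyme (final 20 nM) with compound, 15 min RT. Step 2: substrate peptide 500 nM and SAM 20 uM, 2 h RT. Step 3: anti-H3K9me1 antibody and AlphaScreen beads, 10 min, then plate read.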
Starred values were filed as active, the others as inactive; [ ] = another dose, or the depositor's remark. The call rests on the fitted dose curve; in most records, active means well fitted curve in the direction sought with a large enough effect; inconclusive means small, poorly fitted or top-dose-only effect, or another doubt; inactive means no such curve, though single readings can be large; an effect the other way counts as inactive or inconclusive. Potency means the concentration at half of the fitted maximal effect.

Screening CCCCc1cc2c(cn1)=C(OC(=O)c1ccco1)C(C)(OC(=O)CC)C(=O)C=2 (stereo not given) returned Sfp PPTase inh -16.6%.
For COc1ccc2[nH]c(C)c(CCNC(=S)Nc3cccc(C)c3)c2c1 the results were BAZ2B block 35.5µM*, JMJD2A Tudor inconclusive, HP1b chromo inh -3.2%, L3MBTL1 block inconclusive, Sfp PPTase inh -8.7% and G9a block 44.7µM*.
Screening N/C(=N\OC(=O)COc1ccc2ccccc2c1Br)c1ccncc1 returned BAZ2B block -0.6%, L3MBTL1 block 17.2%, Sfp PPTase inh 44.7µM* and G9a block 8.8%.
`CC(C)c1ccc(Nc2nc(Nc3ccc(Cl)cc3)nc(N3CCOCC3)n2)cc1` gave JMJD2A Tudor -16.9%[57.1 µM] and HP1b chromo inh 17.7%[57 µM].
For Oc1c(Br)cc(/C=N/Nc2ccc(Cl)nn2)cc1Br the results were BAZ2B block 50.1µM*, JMJD2A Tudor inconclusive, HP1b chromo inh inconclusive, Sfp PPTase inh inconclusive and G9a block 39.8µM*.
For C=C/C(C)=C/CC1C(=C)CCC2C(C)(C(=O)O)CCCC12C (stereo not given) the results were BAZ2B block -34.0%, JMJD2A Tudor 56.2µM*, HP1b chromo inh 19.6%, Sfp PPTase inh -1.9% and G9a block 5.1%[12.7 µM].
O=C(CC1N=C2c3ccccc3N=C(SCc3ccccc3F)N2C1=O)NCc1cccs1 (stereo not given) was read as BAZ2B block -14.1%, JMJD2A Tudor -23.7%, HP1b chromo inh 2.1% and G9a block 3.1%[59 µM].
O=C(O)CCN1C(=O)/C(=C2\C(=O)N(Cc3ccccc3Cl)c3ccccc32)SC1=S was read as BAZ2B block 7.94µM*, Sfp PPTase inh -16.2% and G9a block inconclusive.
Screening CCOc1cc2[nH]c(=S)n(CC3CCCO3)c(=O)c2cc1OCC (stereo not given) returned BAZ2B block -0.2%, JMJD2A Tudor inconclusive, HP1b chromo inh 16.4%, L3MBTL1 block 4.3%, Sfp PPTase inh -3.6% and G9a block inconclusive.
Screening C=CCNC(=O)c1ccc2c(c1)S(=O)(=O)c1ccccc1C2=O returned JMJD2A Tudor -23.2% and HP1b chromo inh 42.3%.
For O=C1C=C(c2ccccc2)C(c2ccccc2)C1 (stereo not given) the results were JMJD2A Tudor -13.8% and HP1b chromo inh 14.3%[57 µM].
Screening Cc1c(Cl)cccc1NC(=O)CNc1cccc(C(F)(F)F)c1 returned BAZ2B block 6.7%, JMJD2A Tudor -17.2%, HP1b chromo inh 33.1%, L3MBTL1 block 7.4%, Sfp PPTase inh 21.1% and G9a block 70.8µM*.
Screening COc1cc(CNCc2ccncc2)cc(OC)c1OC returned BAZ2B block 1.1%, JMJD2A Tudor -28.8%, HP1b chromo inh 24.0%, L3MBTL1 block -0.9%[2.29 µM], Sfp PPTase inh -16.5% and G9a block -4.0%[0.501 µM].
COc1ccc(CCC(=O)Nc2cc(Cl)ccc2N2CCN(C)CC2)cc1 was read as BAZ2B block -0.5%, JMJD2A Tudor -17.4%, HP1b chromo inh 5.5%, L3MBTL1 block -2.2%, Sfp PPTase inh 3.6% and G9a block -15.6%.
